Reference: publication PMC4336329 (PLoS ONE, 2015)
Out of some 310,000 compounds screened, about 2,200 (0.71%) showed an effect of 50% or more. The effect is printed as a negative number. The full list was thinned out, with strong results kept by preference.

target: human ether-à-go-go-related gene (hERG) potassium channel (human, UniProt Q12809); assay: primary screen, population patch clamp on CHO cells stably expressing hERG; higher = less effect of the substance
Sequence (Q12809 whole entry, looked up): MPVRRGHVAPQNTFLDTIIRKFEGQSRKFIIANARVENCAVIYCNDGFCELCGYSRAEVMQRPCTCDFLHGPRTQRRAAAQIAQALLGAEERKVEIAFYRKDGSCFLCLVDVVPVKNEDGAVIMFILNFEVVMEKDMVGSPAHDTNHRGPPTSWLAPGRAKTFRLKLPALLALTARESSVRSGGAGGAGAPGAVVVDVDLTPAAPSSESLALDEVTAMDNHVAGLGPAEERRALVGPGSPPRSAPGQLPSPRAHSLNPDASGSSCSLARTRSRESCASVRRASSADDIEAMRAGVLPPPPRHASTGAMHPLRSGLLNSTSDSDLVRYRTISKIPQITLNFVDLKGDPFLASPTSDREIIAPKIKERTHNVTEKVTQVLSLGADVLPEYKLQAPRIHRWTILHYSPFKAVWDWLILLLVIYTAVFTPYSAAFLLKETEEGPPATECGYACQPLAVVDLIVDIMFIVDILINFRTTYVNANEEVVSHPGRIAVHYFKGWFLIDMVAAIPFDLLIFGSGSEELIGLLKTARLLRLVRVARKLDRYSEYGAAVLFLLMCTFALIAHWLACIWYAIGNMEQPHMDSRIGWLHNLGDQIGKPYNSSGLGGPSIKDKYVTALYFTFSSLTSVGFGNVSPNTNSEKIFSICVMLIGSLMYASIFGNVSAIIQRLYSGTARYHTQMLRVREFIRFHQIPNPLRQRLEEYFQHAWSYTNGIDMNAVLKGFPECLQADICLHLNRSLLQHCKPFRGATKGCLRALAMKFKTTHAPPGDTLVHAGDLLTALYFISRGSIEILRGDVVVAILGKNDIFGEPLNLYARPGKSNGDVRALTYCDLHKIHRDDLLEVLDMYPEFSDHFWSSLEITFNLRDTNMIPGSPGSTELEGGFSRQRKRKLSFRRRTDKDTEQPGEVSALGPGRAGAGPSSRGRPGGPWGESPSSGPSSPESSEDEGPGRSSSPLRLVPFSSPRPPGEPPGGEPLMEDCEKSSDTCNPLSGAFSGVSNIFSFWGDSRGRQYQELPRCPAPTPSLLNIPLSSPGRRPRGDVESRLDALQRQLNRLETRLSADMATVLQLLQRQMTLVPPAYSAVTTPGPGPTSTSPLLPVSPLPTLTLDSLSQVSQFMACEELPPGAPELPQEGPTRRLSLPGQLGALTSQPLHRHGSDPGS

First: COc1ccc(C(=O)N(C)C2CCCN(Cc3ccccc3F)C2)cc1OC (stereo not shown)
Second: COc1ccc(C(=O)NC2CC2)cc1OC1CCN(Cc2ccccc2F)CC1
The “hERG current change (%, negative = inhibition) at 1uM” value of the first is higher: 10.2% for the first, -64.5% for the second.

Compared with `COc1cc(C(=O)NC2Cc3ccccc3C2)ccc1OC1CCN(C(C)=O)CC1`, `COc1ccc(C(=O)NCCc2ccccc2F)cc1OC1CCN(C(C)=O)CC1` is higher in “hERG current change (%, negative = inhibition) at 1uM” value: 9.82% for the first, 12.5% for the second.

First: C=CCOc1ccccc1CN1CCC(Oc2ccc(C(=O)N3CCCC3)cc2)CC1
Second: C=CCOc1ccccc1CN1CCC(Oc2cc(C(=O)NC3CC3)ccc2OC)CC1
The “hERG current change (%, negative = inhibition) at 1uM” value of the first is higher: -19.5% for the first, -66.6% for the second.

Going from `COc1ccc(C(=O)NC2CC2)cc1OC1CCN(Cc2ccccc2O)CC1` to `COc1ccc(CN2CCC(Oc3cc(C(=O)NC4CC4)ccc3OC)CC2)c(O)c1`, the “hERG current change (%, negative = inhibition) at 1uM” value rises from -91.5% to -87.5%.

Going from `COc1ccc(C(=O)NC2CC2)cc1OC1CCN(Cc2cc(C)c(C)cc2C)CC1` to `COc1ccc(C(=O)NC2CC2)cc1OC1CCN(Cc2cnn(C)c2C)CC1`, the “hERG current change (%, negative = inhibition) at 1uM” value rises from -74.1% to -2%.

Going from `CCn1ncc(CN2CCC(Oc3cc(C(=O)NC4CC4)ccc3OC)CC2)c1C` to `COc1ccccc1CCNC(=O)c1ccc(OC)c(OC2CCN(C(C)C)CC2)c1`, the “hERG current change (%, negative = inhibition) at 1uM” value falls from 1.05% to -4.22%.

First: CCOC(=O)c1c(C)nc2ncccn12
Second: CCOC(=O)c1nc2cc3n(c(C)c-2c1C)C(C)C(C)=C3C.Cl (stereo not shown)
The “hERG current change (%, negative = inhibition) at 1uM” value of the first is higher: 2.38% for the first, -13.9% for the second.

Going from `COC(=O)Oc1ccc(/C=N/NC(=O)CN(c2ccccc2Cl)S(C)(=O)=O)cc1OC` to `Cc1ccc(C(=O)COC(=O)CCC(=O)Nc2ccccc2Cl)cc1[N+](=O)[O-]`, the “hERG current change (%, negative = inhibition) at 1uM” value falls from 9.16% to 8.32%.

Compared with `CC1Cn2c(nnc2C23CC4CC(CC(C4)C2)C3)S1` (stereo not shown), `S=C1NNC2(NN1)C1CC3CC(C1)CC2C3` is higher in “hERG current change (%, negative = inhibition) at 1uM” value: 7.65% for the first, 12.4% for the second.

First: Cc1ccc(N2NC(=O)/C(=C\c3cc4c(cc3[N+](=O)[O-])OCO4)C2=O)cc1C
Second: CCOC(=O)c1nn(-c2ccc(F)cc2)c(=O)cc1OCC(=O)Nc1ccc(OCC)cc1
The “hERG current change (%, negative = inhibition) at 1uM” value of the first is lower: 0.881% for the first, 10.8% for the second.

Going from `CCN(c1ccccc1)S(=O)(=O)c1ccc2[nH]c(=O)[nH]c2c1` to `COc1ccc(-n2cnnc2SCC(=O)N2CCN(S(=O)(=O)c3ccccc3)CC2)cc1`, the “hERG current change (%, negative = inhibition) at 1uM” value falls from 8.82% to 1.1%.

Going from `O=C(Nc1ccc(-n2ccc(C(F)(F)F)n2)cc1)Nc1cccc(Cl)c1` to `O=C(NCc1ccccc1)c1cnc(-c2ccccn2)nc1C(F)(F)F`, the “hERG current change (%, negative = inhibition) at 1uM” value falls from 11.3% to 9.39%.

Compared with `COc1ccc(CN2CCC(Oc3ccc(C(=O)NCc4ccccn4)cc3)CC2)c(F)c1`, `COc1ccc(CCN2CC(C(=O)N(C)CCOc3ccccc3)CCC2=O)cc1` (stereo not shown) is lower in “hERG current change (%, negative = inhibition) at 1uM” value: 7.46% for the first, -34.3% for the second.

Compared with `COc1ccc(OC)c(CN2CCC(N3CCC(C(=O)NC4CC4)CC3)CC2)c1`, `COc1ccc(CCN2CC(C(=O)N(C)Cc3ccccc3OC)CCC2=O)cc1` (stereo not shown) is higher in “hERG current change (%, negative = inhibition) at 1uM” value: 4.7% for the first, 26.7% for the second.

Going from `CCOC(=O)c1nc2cc3n(c(C)c-2c1C)C(C)C(CC)=C3C.Cl` (stereo not shown) to `CCOC(=O)c1nc2cc3n(c(CC(C)C)c-2c1C)CC(C)=C3C.Cl`, the “hERG current change (%, negative = inhibition) at 1uM” value falls from -39.5% to -54.2%.

Compared with `Cc1c2ccccc2nc2c(F)c(N(C)C)c(F)c(F)c12`, `CN(CCNC(=O)C1CCC(=O)N(Cc2cccc(F)c2)C1)CCc1ccccc1` (stereo not shown) is lower in “hERG current change (%, negative = inhibition) at 1uM” value: 19.7% for the first, -14.8% for the second.

Compared with `O=C(NCCOc1ccccc1)C1CCC(=O)N(CCc2ccc(Cl)cc2)C1` (stereo not shown), `CN(CCOc1ccccc1)C(=O)C1CCC(=O)N(CCc2ccc(Cl)cc2)C1` (stereo not shown) is lower in “hERG current change (%, negative = inhibition) at 1uM” value: -45% for the first, -51.2% for the second.

Going from `COc1ccccc1CCCNC(=O)C1CCC(=O)N(CCc2ccc(Cl)cc2)C1` (stereo not shown) to `O=C(NCCCc1ccccc1)C1CCC(=O)N(CCc2ccc(Cl)cc2)C1` (stereo not shown), the “hERG current change (%, negative = inhibition) at 1uM” value falls from -3.88% to -62.2%.

First: CN(CCNC(=O)C1CCC(=O)N(Cc2ccc(Cl)cc2)C1)CCc1ccccc1 (stereo not shown)
Second: O=C(NCCc1ccccc1)C1CCC(=O)N(Cc2ccc(Cl)cc2)C1 (stereo not shown)
The “hERG current change (%, negative = inhibition) at 1uM” value of the first is lower: -50.5% for the first, 5.85% for the second.

Going from `CCc1ccc(CN(C)C(=O)C2CCC(=O)N(CCc3ccc(OC)cc3)C2)nc1` (stereo not shown) to `CCc1ccc(CN(C)C(=O)C2CCC(=O)N(Cc3cccc(OC)c3)C2)nc1` (stereo not shown), the “hERG current change (%, negative = inhibition) at 1uM” value rises from -57.9% to 4.11%.

First: O=C(NCCCc1ccccc1)C1CCC(=O)N(Cc2ccc(Cl)cc2)C1 (stereo not shown)
Second: C/C(=N\N1C(=O)CSC1=S)c1ccc(Br)cc1
The “hERG current change (%, negative = inhibition) at 1uM” value of the first is lower: -6.98% for the first, 1.48% for the second.

With `Nc1nc(CSc2nnnn2-c2ccc(Cl)cc2)nc(N2CCOCC2)n1` the “hERG current change (%, negative = inhibition) at 1uM” value was 11.5%.
